Screens as filed in PubChem.
hiPSC survival: increases survival of single human iPS cells. survival enhancement, % at 20 µM. AID 602274. 360,000 tested, 0.044% active. hiPSC single-cell survival, ATPlite luminescence; 100% = ROCK inhibitor wells, 0% = DMSO; in the data active = survival enhancement above about 18%;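 note: cells exposed to compounds for 16 hours before the ATP read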
H9c2 TAG inh: inhibitors of triacylglycerol accumulation; H9c2 cells, Nile Red lipid (TAG) fluorescence; cells loaded with 200 µM oleic acid; inhibition, % at 12.5 µM; 230,000 tested, 0.66% active; AID 651582;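 active = pattern-corrected inhibition of lipid staining of at least 50% with the nuclear-stain viability signal not falling by more than 50%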;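 note: 0% = DMSO wells and 100% = triacsin C control wells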
beta cell repl: MIN6 beta-cell proliferation induction. proliferation, % at 10 µM. 330,000 tested, 0.29% active. MIN6 cells proliferation, ATPlite luminescence, 48 h; cells starved in 0.2% serum; 100% = growth in 10% serum;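 active = compounds whose signal lies at least 3.5 SD above the mean of all wells on their plate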;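 note: 0% = DMSO-treated cells in low-serum medium and 100% = 10% serum control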
An asterisk follows results filed as active; . = no result shown; ! = not active in a repeat. Most compounds without a hit are left out; they make up all but 0.71% or so of the library.

SMILES	hiPSC survival	H9c2 TAG inh	beta cell repl
NC(=O)c1cccc(-c2ccnc3c2CC(C(=O)NCc2ccc(F)c(F)c2)O3)c1 (stereo unspecified)	-3	5	.
CC(C)CC1Nc2ncnc(N3CCN(c4ccccc4)CC3)c2N(Cc2ccccc2)C1=O (stereo unspecified)	23*!	30	-8
COC(=O)Cn1cnc2c(Cl)nc(F)nc21	-3	5	.
CCOc1ccccc1C(=O)NC(C(=O)OCC(=O)NNC(=O)c1cccs1)C(C)C (stereo unspecified)	3	-29	.
Cc1ccc(C(=O)OCC(=O)NCCN2C(=O)CSC2=O)cc1[N+](=O)[O-]	0	4	2
Cc1cccc(C)c1-n1nnnc1C1c2ccccc2C(=O)N1CCCN1CCOCC1 (stereo unspecified)	1	.	.
Cc1[nH]c2ccccc2c1/C=N/Nc1ccccc1[N+](=O)[O-]	0	60*	-6
c1ccc(Nc2nc3ccccc3n3nnnc23)cc1	3	23	2
O=C(CN1CCCCC1)NC(=O)NC1CCCC1	1	.	0
O=c1[nH][nH]c2c1[C@H](C1CCCC1)O[C@H](CCc1ccccc1)C2	1	.	.
C/C(=N\NC(=O)c1nnn(-c2nonc2N)c1-c1cccs1)c1cccc(O)c1	2	.	1
Cc1ccc(S(=O)(=O)N(C)c2ccc(C(=O)NCC(c3ccccc3)N3CCCC3)cc2)cc1 (stereo unspecified)	-3	11	.
O=C1NC(=Nc2ccccc2)c2c1cccc2[N+](=O)[O-]	0	.	0.0*
O=C(NCCCN1CCCCCC1)c1ccc(CS(=O)(=O)Cc2ccccc2F)o1	28*	.	.
Oc1ccc2ccccc2c1N=Nc1ccc(F)cc1	-1	58*	-4
Cc1cc(C)nc(NC(=O)c2c(-c3c(Cl)cccc3Cl)noc2C)n1	0	-5	-5
CN(C)c1ccc(-c2ccnc3c2CC(C)(C(=O)Nc2ccc(Cl)c(C(F)(F)F)c2)O3)cc1 (stereo unspecified)	20*	15	.
N#Cc1cccc(NC(=O)c2cc(C3CCCCN3C(=O)c3cccs3)on2)c1 (stereo unspecified)	0	13	.
CCc1nc2ccc(C(=O)NC3CCN(Cc4ccccc4)CC3)cn2c1N(C)Cc1cc2ccccc2s1	-2	21	.
CC(=NO)C1(C)CC=CCC1CO (stereo unspecified)	3	6	.
COc1cc(-c2noc(C)c2C#Cc2ccccn2)cc(OC)c1OC	-2	70*	3
CCS(=O)(=O)c1ncc(Cl)c(C(=O)Nc2ccc(S(=O)(=O)N(C)c3ccccc3)cc2)n1	21*	.	-7
Cc1ccc(-n2nnnc2CNC(=O)c2ccc([N+](=O)[O-])o2)cc1C	0	60	-4
Cn1c(=O)c2c(ncn2CC(=O)NCc2cccnc2)n(C)c1=O	26*	.	0
O=C(c1ccccc1)c1ccc2nc(-c3ccc(NC(=O)c4ccccc4F)cc3)[nH]c2c1	3	58*	-4
SMILES	hiPSC survival	H9c2 TAG inh	beta cell repl
Cc1cc(C)c2nc(SCC(=O)N3CC(=O)Nc4ccccc43)c(C#N)cc2c1	-1	54*	-5
O=S1(=O)N[C@@H](Cc2ccccc2)COc2cccc(N3CCN(Cc4ccccc4F)CC3)c21	0	.	.
Cc1[nH]n(-c2ccc([N+](=O)[O-])cc2)c(=O)c1C=NCCc1c[nH]c2ccccc12	0	.	2
CCN1CCN(C(=O)c2cc(COc3ccc(F)c(F)c3)on2)[C@@H](C)C1=O	0	-22	.
O=[N+]([O-])c1ccc(CN2CC(N3CCN(CC4CC4)CC3)CS2(=O)=O)cc1 (stereo unspecified)	-2	2	.
O=C(CSc1nc2ccccc2[nH]1)Nc1nc(-c2cccc(Br)c2)cs1	-1	.	-6
COc1ccccc1-c1cnc(C(O)c2cc(C)c(OC)c(C)c2)[nH]1 (stereo unspecified)	-1	8	.
CCCCNC(=O)c1[nH]c(=O)cnc1-c1ccccc1	-1	.	.
COc1ccc(CNC(=O)c2ccc(-n3ccnc3)c3ccoc23)cc1OC	-1	4	.
CC(C)CC1Nc2ncnc(N3CCN(c4ccccc4)CC3)c2N(Cc2ccc(Br)cc2)C1=O (stereo unspecified)	-2	20	-6
Cc1ccc(-c2c(C)nn3c(N4CCOCC4)cc(C)nc23)cc1	0	.	-4
CCCc1cc(C(=O)O)c2ccccc2n1	-2	.	-3
NNC(=O)c1nc(-c2ccccc2)n2c1CCCCC2	4	.	-1
CC(C)NC(=O)C1(C)CCCN1Cc1ccccc1C#N (stereo unspecified)	-2	-1	.
CC(C)COC(=O)N1CCCCC1c1cc(C(=O)NCc2cccnc2)no1 (stereo unspecified)	-1	-4	.
N#CC1=C(Nc2ccccc2Cl)SC2(CCCC2)NC1=O	0	.	.
Nc1nc(N)c(N=O)c(Nc2cccc(Cl)c2)n1	-2	.	.
CCN1C(=O)[C@H]2[C@@H](c3ccc(-c4cccc(Cl)c4)c(OC)c3)N[C@@](CC(C)C)(C(=O)OC)[C@H]2C1=O	-1	70*	-8
Cc1nnc2n(C3CCCCC3)c(=O)c3c4c(sc3n12)COC(C)(C)C4	21*	.	-2
COc1cc(-c2nc(-c3ccc(NC(=O)c4ccc5c(c4)OCO5)cc3)no2)cc(OC)c1OC	2	93*	-5
Cc1ccc(S(=O)(=O)N2CC3(O)CN(C(=O)OC(C)C)N(C(=O)OC(C)C)CC3(OC(=O)NC3CCCC3)C2)cc1 (stereo unspecified)	2	2	.
C1CCN(c2nc3nonc3nc2N2CCCC2)C1	22*	2	1
CC(Oc1ccccc1)C(=O)Nc1nc(-c2ccncc2)cs1 (stereo unspecified)	25*	-6	-1
COc1ccc(-c2cc(C(=O)O)c3c(C)nn(-c4ccccn4)c3n2)cc1	.	.	2
CN1CCN(C(=O)c2cnc(Cc3c[nH]c4ccccc34)c(I)c2)CC1	0	-5	.
SMILES	hiPSC survival	H9c2 TAG inh	beta cell repl
O=C(NCc1cccnc1)c1ccc2sc([C@H]3C[C@H](O)[C@@H](CO)O3)nc2c1	1	15	.
CC1CC(C)CN(c2nc(N(C)c3ccccc3)nc(N)c2[N+](=O)[O-])C1 (stereo unspecified)	1	2	-5
CCOC(=O)[C@]12CCC=C1N(Cc1ccc3c(c1)OCO3)C(=O)[C@H](CC(=O)NCc1ccc(C)o1)C2	0	.	.
CC[C@@H](C)[C@H](CN[C@H](CNC)C(C)C)NC[C@@H](C)c1ccc(CC(C)C)cc1	-3	127*	-9
CC(O)(CS(=O)(=O)Cc1ccccc1)c1ccccc1 (stereo unspecified)	-1	.	2
C=C(C)COc1ccc(-c2n[nH]c(C)c2-c2ccc(OC)c(OC)c2)c(O)c1	0	56*	-6
